Data taken from PubChem BioAssay (NCATS).
Unmarked numbers belong to inactive results. Records with an inconclusive call do not appear. A call without a number means that no potency is given here. Active and inactive are the calls of the source. Unless noted, the call rests on the fitted dose curve; in most records, active means well fitted curve in the direction sought with a large enough effect; inconclusive means small, poorly fitted or top-dose-only effect, or another doubt; inactive means no such curve, though single readings can be large; an effect the other way counts as inactive or inconclusive.

Assays:
[1] = target: Mitogen-activated protein kinase 10 (Mus musculus) (UniProt Q61831); assay: JNK3 AlphaScreen Assay (AID 530; active means well fitted curve in either direction with a large enough effect, not every such curve was filed as active;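 further: kinase came from lysate of stimulated human HepG2 cells; signal reports phosphorylation of biotinylated GST-cJun 1-79 at Ser73 with 10 µM ATP; series mostly up to about 57 µM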)
Outline: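 Room-temperature AlphaScreen kinase assay; pre-activated HepG2 lysate as JNK3 source, biotin-GST-cJun(1-79) substrate, 10 uM ATP, compound 15 min preincubation.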

[2] = Cell Viability - NIH 3T3 (AID 541); further: nearly all actives have a fitted effect of over 25% in size
Outline: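 NIH 3T3 mouse embryo fibroblasts (1000 cells/well) were plated in complete medium and treated with compound for 40 hr at 37 °C. Viability was read as intracellular ATP by CellTiter-Glo luminescence; AC50 values came from Hill-equation fits of concentration-response data.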

[3] = Cell Viability - HUV-EC-C (AID 542); further: nearly all actives have a fitted effect of over 35% in size
Outline: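 HUV-EC-C normal human vascular endothelial cells, 1000 cells/well, pre-incubated 5 hr at 37 °C, then exposed to compounds for 40 hr at 37 °C in complete medium. Viability measured as intracellular ATP by CellTiter-Glo luminescence; AC50 from Hill fits.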

[4] = Cell Viability - H-4-II-E (AID 543); further: nearly all actives have a fitted effect of over 35% in size
Outline: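 Rat hepatoma H-4-II-E cells (1500/well) were plated, incubated 5 hr at 37 °C, then exposed to compounds for 40 hr at 37 °C. Cellular ATP was read by CellTiter-Glo luminescence; AC50 came from Hill-equation fits of concentration-response data.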

[5] = Cell Viability - SH-SY5Y (AID 544); further: nearly all actives have a fitted effect of over 55% in size; further: potency means the concentration at half of the fitted maximal effect
Outline: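 Human neuroblastoma SH-SY5Y cells (1500/well) in complete medium were exposed to compounds for 40 hr at 37 °C; intracellular ATP was then quantified by CellTiter-Glo luminescence after 20 min at room temperature. AC50 came from Hill-equation concentration-response fits.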

[6] = Cell Viability - Renal Proximal Tubule (AID 545); further: nearly all actives have a fitted effect of over 40% in size
Outline: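 Primary rat renal proximal tubule cells (1000/well) were treated with compounds for 40 hr at 37 °C in complete medium. Intracellular ATP was measured by CellTiter-Glo luminescence, and AC50 values came from Hill-equation fits of concentration-response data.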

[7] = Cell Viability - Mesenchymal (AID 546);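 further: cells exposed to compound for 40 hours before reading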
Outline: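 AC50 values reflect the drop in intracellular ATP in a human kidney mesenchymal line derived from normal glomeruli. Treatment lasts 40 hr at 37 °C in complete medium, and the signal comes from CellTiter-Glo luminescence.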

[8] = Cellular Toxicity (caspase-3) HepG2 (AID 654);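 further: cells exposed to compound for 16 hours before reading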
Outline: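 HepG2 cells (1500/well) in complete medium were treated with compounds for 16 hr at 37 °C. Caspase-3/7 activity was then read as luminescence from peptide-aminoluciferin cleavage. AC50 came from Hill fits, normalized to DMSO and 100 uM tamoxifen.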

[9] = Cellular Toxicity (caspase-3) Jurkat (AID 655);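 further: cells exposed to compound for 16 h at 37 °C before reading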
Outline: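 Jurkat cells (5000/well) in complete medium were treated with compounds for 16 hr at 37 °C, then Caspase-Glo 3/7 luminescence was read after 20 min at room temperature. Data normalized to DMSO (basal) and 100 uM tamoxifen (100%); AC50 from Hill fit.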

[10] = Cellular Toxicity (caspase-3) HUV-EC-C (AID 656)
Outline: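 HUV-EC-C endothelial cells, 1000/well, were pre-incubated 5 hr at 37°C, then exposed to compounds for 16 hr at 37°C. Caspase-Glo 3/7 luminescence was read after 20 min at room temperature. AC50 came from Hill fits, normalized to DMSO and 100 uM tamoxifen.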

[11] = Cellular Toxicity (caspase-3) SHSY5Y (AID 657)
Outline: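 SH-SY5Y human neuroblastoma cells (1500/well) were treated with compounds for 16 h at 37 °C, then Caspase-Glo 3/7 luminescence was read after 1 h at room temperature. Data normalized to DMSO and 10 uM staurosporine; AC50 from Hill fits.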

[12] = Cellular Toxicity (caspase-3) BJ (AID 658)
Outline: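 Readout: Caspase-Glo 3/7 luminescence increase in BJ cells after 16 hr treatment at 37 °C. Staurosporine and tamoxifen served as positive controls; AC50 values came from Hill modelling of data normalized to DMSO and 10 uM staurosporine.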

[13] = Cellular Toxicity (caspase-3) MRC-5 (AID 659)
Outline: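 Concentration-dependent caspase 3/7 activation is measured in human normal lung fibroblasts (MRC-5) following 16-hour treatment. AC50 values come from standard Hill-equation modeling of luminescence normalized to DMSO and 10 uM staurosporine.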

[14] = Cellular Toxicity (caspase-3) Mesangial (AID 660);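 further: cells exposed to compound for 16 h before the caspase read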
Outline: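 Human renal glomerular mesangial cells (1000/well) were treated with compounds for 16 h at 37 °C in complete medium, then caspase 3/7 activity was read by Caspase-Glo luminescence. Data were normalized to DMSO and 100 uM tamoxifen; AC50 from Hill fits.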

[15] = Cellular Toxicity (caspase-3) SK-N-SH (AID 661)
Outline: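 SK-N-SH human neuroblastoma cells (1500/well) were treated with compounds for 16 hr at 37 °C in complete medium; caspase 3/7 activity was read by Caspase-Glo luminescence. AC50 came from Hill fits of data normalized to DMSO and 10 uM staurosporine.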

[16] = Cellular Toxicity (caspase-3) Hek293 (AID 664);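 further: cells exposed to compound for 16 h at 37 °C before readout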
Outline: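 HEK293 cells were exposed to compounds in complete medium for 16 hr at 37 °C, then caspase-3/7 activity was read by Caspase-Glo 3/7 luminescence after 20 min at room temperature. Data normalized to DMSO and 100 uM tamoxifen; AC50 from Hill fits.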

[17] = Cellular Toxicity (caspase-3) N2a (AID 665);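 further: compound exposure lasted 16 h at 37 °C before readout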
Outline: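 Mouse N2a neuroblastoma cells (1500/well) were treated with compounds for 16 h at 37 °C, then caspase-3/7 activity was read by Caspase-Glo luminescence after 1 h at room temperature. Data were normalized to DMSO and 10 uM staurosporine; AC50 from Hill fits.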

[18] = Cellular Toxicity (caspase-3) NIH 3T3 (AID 666);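 further: caspase signal read after 16 h compound exposure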
Outline: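 Mouse NIH 3T3 fibroblasts (1000 cells/well) were treated with compound for 16 hr at 37°C in complete medium; caspase-3/7 activity was read by Caspase-Glo luminescence. Normalized to DMSO and 100 uM tamoxifen; AC50 from Hill fits.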

CN(C)[C@@H]1C(=O)C(C(N)=O)=C(O)[C@@]2(O)C(=O)C3=C(O)c4c(O)cccc4[C@@](C)(O)[C@H]3[C@H](O)[C@@H]12
outcome [1]: inactive | Potency [2]: inactive | Potency [3]: inactive | Potency [4]: inactive | Potency [5]: inactive | Potency [6]: inactive | Potency [7]: inactive | outcome [8]: inactive | outcome [9]: inactive | outcome [10]: inactive | outcome [11]: inactive | outcome [12]: inactive | outcome [13]: inactive | outcome [14]: inactive | outcome [15]: inactive | outcome [16]: inactive | outcome [17]: inactive | outcome [18]: inactive

Nc1ccc(Sc2ccc(N)cc2)cc1
outcome [1]: inactive | Potency [2]: inactive | Potency [3]: inactive | Potency [5]: inactive | Potency [6]: inactive | Potency [7]: inactive | outcome [8]: inactive | outcome [9]: inactive | outcome [10]: inactive | outcome [11]: inactive | outcome [12]: inactive | outcome [13]: inactive | outcome [14]: inactive | outcome [15]: inactive | outcome [16]: inactive | outcome [17]: inactive | outcome [18]: inactive

CCCCCCCCc1ccc(O)cc1
outcome [1]: inactive | Potency [2]: inactive | Potency [3]: inactive | Potency [4]: inactive | Potency [5]: inactive | Potency [6]: inactive | Potency [7]: inactive | outcome [8]: inactive | outcome [9]: inactive | outcome [10]: inactive | outcome [11]: inactive | outcome [12]: inactive | outcome [13]: inactive | outcome [14]: inactive | outcome [15]: inactive | outcome [16]: inactive | outcome [17]: inactive | outcome [18]: inactive

Nc1ccc([N+](=O)[O-])cc1
outcome [1]: inactive | Potency [2]: inactive | Potency [3]: inactive | Potency [4]: inactive | Potency [5]: inactive | Potency [6]: inactive | Potency [7]: inactive | outcome [8]: inactive | outcome [9]: inactive | outcome [10]: inactive | outcome [11]: inactive | outcome [12]: inactive | outcome [13]: inactive | outcome [14]: inactive | outcome [15]: inactive | outcome [16]: inactive | outcome [17]: inactive | outcome [18]: inactive

O=C(O)C(Cl)Cl
outcome [1]: inactive | Potency [2]: inactive | Potency [3]: inactive | Potency [4]: inactive | Potency [5]: inactive | Potency [6]: inactive | Potency [7]: inactive | outcome [8]: inactive | outcome [9]: inactive | outcome [10]: inactive | outcome [11]: inactive | outcome [12]: inactive | outcome [13]: inactive | outcome [14]: inactive | outcome [15]: inactive | outcome [16]: inactive | outcome [17]: inactive | outcome [18]: inactive

C1CCC(NC2CCCCC2)CC1
outcome [1]: inactive | Potency [2]: inactive | Potency [3]: inactive | Potency [4]: inactive | Potency [5]: inactive | Potency [6]: inactive | Potency [7]: inactive | outcome [8]: inactive | outcome [9]: inactive | outcome [10]: inactive | outcome [11]: inactive | outcome [12]: inactive | outcome [13]: inactive | outcome [14]: inactive | outcome [15]: inactive | outcome [16]: inactive | outcome [17]: inactive | outcome [18]: inactive

CCOP(=O)(NC(C)C)Oc1ccc(SC)c(C)c1 (stereo unspecified)
outcome [1]: inactive | Potency [3]: inactive | Potency [4]: inactive | Potency [5]: 12.6 µM (active) | Potency [6]: inactive | Potency [7]: inactive | outcome [8]: inactive | outcome [9]: inactive | outcome [10]: inactive | outcome [11]: inactive | outcome [12]: inactive | outcome [13]: inactive | outcome [14]: inactive | outcome [15]: inactive | outcome [16]: inactive | outcome [17]: inactive | outcome [18]: inactive

O=[N+]([O-])c1c(Cl)c(Cl)cc(Cl)c1Cl
outcome [1]: inactive | Potency [3]: inactive | Potency [4]: inactive | Potency [5]: inactive | Potency [6]: inactive | Potency [7]: inactive | outcome [8]: inactive | outcome [9]: inactive | outcome [10]: inactive | outcome [11]: inactive | outcome [12]: inactive | outcome [13]: inactive | outcome [14]: inactive | outcome [15]: inactive | outcome [16]: inactive | outcome [17]: inactive | outcome [18]: inactive
